Active and inactive are the calls of the source.
Assays:
Albumin (Bos taurus) = Albumin (Bos taurus) (UniProt P02769); experiment: compounds binding labelled BSA control protein – biochemical, small-molecule microarray, Alexa647 label, 635/667 nm fluorescence, artefact control for SMM control protein annotation, profiling panel (AID 1118); details: BSA-A647 binding, fluorescence 635 nm, higher = more signal;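 further: score merges 667 nm emission intensity and signal-to-noise per printed compound spot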
Albumin (Bos taurus), sequence (P02769 whole entry, looked up): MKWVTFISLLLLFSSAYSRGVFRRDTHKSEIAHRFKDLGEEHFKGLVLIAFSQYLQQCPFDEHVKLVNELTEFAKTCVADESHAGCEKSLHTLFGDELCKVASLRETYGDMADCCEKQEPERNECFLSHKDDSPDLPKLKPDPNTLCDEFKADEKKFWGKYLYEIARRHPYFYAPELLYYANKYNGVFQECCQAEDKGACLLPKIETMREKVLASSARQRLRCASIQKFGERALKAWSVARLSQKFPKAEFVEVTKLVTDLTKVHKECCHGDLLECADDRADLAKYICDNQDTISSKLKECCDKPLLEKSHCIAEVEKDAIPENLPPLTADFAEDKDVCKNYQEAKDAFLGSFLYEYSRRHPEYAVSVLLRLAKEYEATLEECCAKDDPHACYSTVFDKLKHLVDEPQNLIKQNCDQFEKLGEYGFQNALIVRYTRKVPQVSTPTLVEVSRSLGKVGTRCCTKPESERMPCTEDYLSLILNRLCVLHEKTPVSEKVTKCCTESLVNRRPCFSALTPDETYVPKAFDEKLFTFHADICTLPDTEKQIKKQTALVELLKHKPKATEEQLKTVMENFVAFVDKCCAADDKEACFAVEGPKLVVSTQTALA

[1] = probe aXIP binding to arrayed compounds – biochemical, NeuroSMM set, 635/667 nm fluorescence, primary screen (AID 1119); details: small-molecule microarray, higher = more signal, called active from +8 up or from −8 down;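 further: probe is the protein aXip251-270 applied at 1 µg/mL to compound-printed slides; binding of probe to printed compounds measured as 667 nm fluorescence plus signal to noise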
[2] = probe aNOTCH3 binding on compound microarray – biochemical, small-molecule microarray, 635/667 nm fluorescence, primary screen (AID 1120); details: higher = more signal;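 further: probe is a biotin-tagged antibody raised against NOTCH3 rather than NOTCH3 protein; score merges spot fluorescence near 667 nm with spot signal to noise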
[3] = probe aNOTCH2 binding on compound microarray – biochemical, small-molecule microarray, 635/667 nm fluorescence, primary screen (AID 1121); details: higher = more signal;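 further: score merges feature fluorescence read at 667 nm with its signal to noise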
[4] = molecular target: Carbonic anhydrase 2 (Homo sapiens) (UniProt P00918); experiment: compounds binding carbonic anhydrase 2 – biochemical, small-molecule microarray, Alexa647-labelled CAII, profiling panel (AID 1122); details: CAII-A647 binding fluorescence, higher = more signal
[5] = COS7 lysate on small-molecule microarray, probe aHis, 635 nm (AID 1123); details: COS7 cell lysate, fluorescence, higher = more signal;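 further: z-score combines 667nm fluorescence intensity with signal-to-noise per printed compound spot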
[6] = probe aLAP1 signal on lysate-treated microarray – cell lysate, small-molecule microarray, COS7 lysate, primary screen (AID 1124); details: probe aLAP1, fluorescence, higher = more signal;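 further: lysate comes from COS7 cells expressing LAP1 and is applied at 0.3 µg/mL; score merges spot fluorescence near 667 nm with signal-to-noise over triplicate slides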
Sam68 (KHDRBS1) = experiment: compounds binding KHDRBS1 protein – biochemical, small-molecule microarray, 635 nm fluorescence, primary screen (AID 1125); details: higher = more signal;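 further: score merges 667 nm channel intensity with signal to noise over triplicate slides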
[7] = tested on: Chordin-like protein 2 (CHRDL2); experiment: compounds binding chordin-like 2 – biochemical, small-molecule microarray, 635 nm fluorescence, primary screen (AID 1126); details: fluorescence 635 nm, higher = more signal;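 further: printed compound slides probed with Chrdl2 protein at 4 µg/mL for 1 h at 4 C; score merges 667 nm emission intensity with signal to noise over three replicate slides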
[8] = molecular target: Concanavalin-A (Canavalia ensiformis) (UniProt P02866); experiment: compounds binding concanavalin A lectin – biochemical, small-molecule microarray, Alexa647 label, 635 nm, artefact control for SMM control protein annotation, primary screen (AID 1127); details: ConA-A647 binding fluorescence, higher = more signal;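 further: z combines 667 nm emission intensity with signal-to-noise across three replicate slides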
Concanavalin-A (Canavalia ensiformis), sequence (P02866 whole entry, looked up): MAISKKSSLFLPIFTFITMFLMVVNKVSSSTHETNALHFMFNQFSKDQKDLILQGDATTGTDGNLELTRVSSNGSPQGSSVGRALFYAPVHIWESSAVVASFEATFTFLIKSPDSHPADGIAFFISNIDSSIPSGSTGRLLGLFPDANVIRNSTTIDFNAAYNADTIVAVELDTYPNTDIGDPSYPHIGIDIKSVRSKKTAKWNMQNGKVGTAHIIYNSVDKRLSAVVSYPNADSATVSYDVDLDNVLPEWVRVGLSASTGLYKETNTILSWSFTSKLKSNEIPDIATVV

[9] = compounds binding Alexa647 anti-His antibody – biochemical, small-molecule microarray, 635 nm fluorescence, artefact control for SMM control protein annotation, primary screen (AID 1128); details: higher = more signal;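 further: score merges feature fluorescence with signal-to-noise for each printed compound spot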
[10] = tested on: Human papillomavirus type 1a E7 protein (residues 1-88); experiment: HPV1a E7 small-molecule binders, primary screen, biochemical, small-molecule microarray, residues 1-88, 635 nm (AID 1129); details: small-molecule microarray binding, fluorescence 635 nm; higher = more signal
[11] = molecular target: Focal adhesion kinase 1 (Homo sapiens) (UniProt Q05397); experiment: PTK2 protein binding on printed compound slides – biochemical, small-molecule microarray, 635/667 nm fluorescence, BSA, DTT, primary screen (AID 1130); details: 635 nm fluorescence, higher = more signal;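 further: composite of spot emission at 667 nm and signal to noise over triplicate slides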
Focal adhesion kinase 1 (Homo sapiens), sequence (Q05397 whole entry, looked up): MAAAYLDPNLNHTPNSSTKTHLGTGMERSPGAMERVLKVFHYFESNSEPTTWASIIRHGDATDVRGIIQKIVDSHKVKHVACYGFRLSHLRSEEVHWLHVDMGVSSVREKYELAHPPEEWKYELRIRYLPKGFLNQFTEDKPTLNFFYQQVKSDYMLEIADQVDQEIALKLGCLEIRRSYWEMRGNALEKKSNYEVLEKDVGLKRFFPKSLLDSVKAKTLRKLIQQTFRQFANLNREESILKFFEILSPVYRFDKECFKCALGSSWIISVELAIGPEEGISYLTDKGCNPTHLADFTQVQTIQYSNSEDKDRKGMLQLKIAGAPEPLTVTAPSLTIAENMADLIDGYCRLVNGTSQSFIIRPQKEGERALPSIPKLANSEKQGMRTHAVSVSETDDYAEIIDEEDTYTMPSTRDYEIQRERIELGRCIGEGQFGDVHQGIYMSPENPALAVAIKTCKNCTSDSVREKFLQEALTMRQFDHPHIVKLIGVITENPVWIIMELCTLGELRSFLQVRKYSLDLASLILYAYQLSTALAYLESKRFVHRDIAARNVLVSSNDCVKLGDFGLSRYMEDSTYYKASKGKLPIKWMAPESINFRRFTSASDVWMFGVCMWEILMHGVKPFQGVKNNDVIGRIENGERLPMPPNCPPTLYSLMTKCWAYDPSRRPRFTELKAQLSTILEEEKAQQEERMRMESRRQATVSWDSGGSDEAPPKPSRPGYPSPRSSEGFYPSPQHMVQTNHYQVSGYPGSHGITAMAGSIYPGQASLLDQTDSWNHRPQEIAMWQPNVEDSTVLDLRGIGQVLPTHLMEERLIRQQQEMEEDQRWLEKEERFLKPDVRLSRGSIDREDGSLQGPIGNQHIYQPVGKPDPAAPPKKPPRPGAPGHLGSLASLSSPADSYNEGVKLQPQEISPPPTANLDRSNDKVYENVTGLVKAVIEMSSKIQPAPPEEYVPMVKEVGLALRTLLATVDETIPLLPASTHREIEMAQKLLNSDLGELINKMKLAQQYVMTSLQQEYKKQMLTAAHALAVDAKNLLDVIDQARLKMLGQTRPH

[12] = tested on: Fibrinogen (Alexa647-labelled); experiment: Alexa647-fibrinogen binding to printed small molecules – biochemical, small-molecule microarray, 635/667 nm fluorescence, artefact control for SMM control-protein annotation, profiling panel (AID 1131); details: fibrinogen-A647 binding fluorescence, higher = more signal;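 further: z-score merges 667 nm fluorescence with per-spot signal-to-noise over triplicate slides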
[13] = molecular target: Follistatin (Homo sapiens) (UniProt P19883); experiment: FST protein binding to printed compounds – biochemical, small-molecule microarray, 635/667 nm fluorescence, primary screen (AID 1132); details: 635 nm fluorescence, higher = more signal
Follistatin (Homo sapiens), sequence (P19883 whole entry, looked up): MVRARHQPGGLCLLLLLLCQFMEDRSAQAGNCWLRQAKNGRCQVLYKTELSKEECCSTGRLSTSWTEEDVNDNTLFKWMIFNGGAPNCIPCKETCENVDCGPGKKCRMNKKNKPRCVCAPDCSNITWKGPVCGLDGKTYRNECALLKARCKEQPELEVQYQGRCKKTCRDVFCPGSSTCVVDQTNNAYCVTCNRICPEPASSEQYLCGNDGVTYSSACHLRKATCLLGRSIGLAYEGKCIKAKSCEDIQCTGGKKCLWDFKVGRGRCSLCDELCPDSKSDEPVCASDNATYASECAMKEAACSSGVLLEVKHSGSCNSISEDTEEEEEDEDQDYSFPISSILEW

[14] = molecular target: Fibroblast growth factor 2 (Homo sapiens) (UniProt P09038); experiment: basic fibroblast growth factor binding to printed compounds – biochemical, small-molecule microarray, 635/667 nm fluorescence, primary screen (AID 1133); details: FGF2, fluorescence 635/667, higher = more signal
Fibroblast growth factor 2 (Homo sapiens), sequence (P09038 whole entry, looked up): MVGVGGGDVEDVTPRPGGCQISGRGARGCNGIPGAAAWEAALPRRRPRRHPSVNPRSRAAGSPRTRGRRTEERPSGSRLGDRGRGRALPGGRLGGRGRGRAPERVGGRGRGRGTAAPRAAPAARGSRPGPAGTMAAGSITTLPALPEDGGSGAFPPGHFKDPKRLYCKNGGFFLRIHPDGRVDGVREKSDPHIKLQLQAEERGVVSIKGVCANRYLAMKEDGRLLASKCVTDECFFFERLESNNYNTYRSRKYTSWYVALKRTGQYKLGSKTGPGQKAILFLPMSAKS

[15] = JC-1 mitochondrial potential readout, lung cancer cells – cell-based, A549, JC-1 fluorescence, basal, 24 h, 100 nL, profiling panel (AID 1138); details: higher = more signal;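 further: A549 lung adenocarcinoma cells under basal conditions with no added stimulus; test concentration not given here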
Lefty1 = Lefty1 protein binding to printed compounds – biochemical, small-molecule microarray, 635/667 nm fluorescence, primary screen (AID 1139); details: fluorescence 635/667, higher = more signal
[16] = tested on: wheat germ agglutinin (Triticum aestivum), Alexa647-labelled; experiment: Alexa647-WGA lectin binding to printed small molecules – biochemical, small-molecule microarray, 635/667 nm fluorescence, artefact control for SMM control-protein annotation, profiling panel (AID 1140); details: WGA-A647 binding, 635 nm fluorescence, higher = more signal;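 further: score merges 667 nm feature emission with signal to noise over triplicate slides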
[17] = molecular target: Luciferin 4-monooxygenase (Photinus pyralis) (UniProt P08659); experiment: inhibition of purified Photinus pyralis luciferase – biochemical, luminescence, purified enzyme, 2006 set, primary screen (AID 1141); details: purified firefly luciferase, SteadyGlo luminescence, 30 min; higher = more signal, called active from +8 up or from −8 down;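 further: cell-free assay with purified firefly luciferase at 100 ng per well in PBS; test concentration not given here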
Luciferin 4-monooxygenase (Photinus pyralis), sequence (P08659 whole entry, looked up): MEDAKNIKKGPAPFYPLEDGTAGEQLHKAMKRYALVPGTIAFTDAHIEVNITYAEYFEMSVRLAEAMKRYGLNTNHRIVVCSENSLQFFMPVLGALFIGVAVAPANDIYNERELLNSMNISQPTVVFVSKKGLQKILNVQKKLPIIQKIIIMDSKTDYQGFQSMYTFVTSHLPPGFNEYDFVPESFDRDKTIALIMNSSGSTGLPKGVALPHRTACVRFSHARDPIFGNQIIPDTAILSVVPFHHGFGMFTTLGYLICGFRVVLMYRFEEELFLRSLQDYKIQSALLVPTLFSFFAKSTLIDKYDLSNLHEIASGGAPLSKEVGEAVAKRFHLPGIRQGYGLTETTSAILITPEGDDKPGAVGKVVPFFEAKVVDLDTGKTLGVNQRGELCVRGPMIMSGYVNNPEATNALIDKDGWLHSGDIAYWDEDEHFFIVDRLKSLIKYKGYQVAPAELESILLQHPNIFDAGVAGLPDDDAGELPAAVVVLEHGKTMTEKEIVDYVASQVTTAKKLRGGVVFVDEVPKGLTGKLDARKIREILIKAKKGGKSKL

SMILES | composite z-score (Albumin (Bos taurus)) | composite Z-score [1] | composite z-score [2] | composite z-score [3] | composite z-score [4] | composite z-score [5] | composite z-score [6] | composite z-score (Sam68 (KHDRBS1)) | composite z-score [7] | composite z-score [8] | composite z-score [9] | composite z-score [10] | composite z-score [11] | composite z-score [12] | composite z-score [13] | composite z-score [14] | z-score [15] | composite z-score (Lefty1) | composite z-score [16] | z-score [17]
Cc1ccc(S[C@]2(C(=O)NCC(F)(F)F)CC(=O)N(C3Cc4ccccc4C3)[C@@H]2c2ccc(CO)cc2I)cc1 | 0.0944 | 0.325 (inactive) | -0.207 | -0.156 | 0.629 | 0.403 | -0.245 | -0.292 | -1.18 | -1.71 | -1.2 | -0.38 | -0.493 | -0.161 | -1.14 | -1.01 | 0.496 | -1.36 | 0.0728 | -0.727 (inactive)
CC(C)C(=C=CC[C@H](O)c1ccccc1OCCO)CCO | -0.415 | -0.172 (inactive) | -0.0947 | -0.045 | 0.707 | 0.989 | 0.342 | 0.829 | -0.332 | -0.284 | 0.526 | 0.0618 | 0.101 | 0.217 | 0.0251 | 0.465 | 0.205 | 0.653 | 0.417 | 0.27 (inactive)
CCOC1=C2C(c3ccc(C)cc3)N(S(=O)(=O)c3ccc(C)cc3)CC2n2c(=O)n(-c3ccccc3)c(=O)n2C1 (stereo not given) | 0.495 | 0.193 (inactive) | 0.125 | -0.0276 | 0.639 | 2.65 | 0.91 | 1.35 | 0.339 | 1.14 | 0.229 | 1.16 | 0.206 | 0.933 | 0.876 | 0.747 | 0.374 | 0.53 | 0.755 | 1.09 (inactive)
CCCC[C@H]1OB(O)C[C@H]2C1=C(COc1ccccc1)C[C@H]1C(=O)N(Cc3ccccc3)C(=O)[C@H]12 | 0.117 | 0.142 (inactive) | 0.0203 | -0.108 | 0.602 | 0.383 | 0.154 | 0.868 | 0.0092 | 1.12 | 0.755 | 0.692 | 0.314 | 0.817 | 0.512 | 0.291 | 0.742 | 0.872 | 0.571 | 0.258 (inactive)
C=CCC(OC(C)=O)[C@@H]1[C@@H](N(Cc2ccc(-c3ccccc3)cc2)C(=O)c2ccc(C)cc2)c2cc(OCCCO)ccc2N1C(=O)Cc1ccc(OC)cc1 (stereo not given in full) | -0.0547 | 0.39 (inactive) | -0.0208 | -0.0131 | -0.249 | 0.0567 | 0.179 | -0.248 | -0.0845 | 0.733 | -0.109 | -0.33 | -0.026 | 0.386 | 0.534 | -0.177 | 1.85 | 0.0835 | 0.115 | -1.58 (inactive)
CN1C(=O)C2C(C1=O)C1C=C(c3ccc(CO)cc3)C2C(C2CC2)N1Cc1sc2ccccc2c1Cl (stereo not given) | 0.947 | -0.0285 (inactive) | 0.248 | 0.114 | 0.661 | 2.59 | 0.74 | 1.3 | -0.124 | 1.21 | 3.31 | 1.26 | 1.89 | 0.982 | 0.968 | 1.06 | 2.26 | 0.453 | 1.25 | -1.75 (inactive)
